# An excerpt weighted towards active compounds, which were near 1.8% of everything screened.
# RGS4 inhibitor: blocks human RGS4-accelerated GTP hydrolysis; Transcreener GDP fluorescence polarization, RGS4-accelerated GTP hydrolysis; Potency, µM (doses to about 114 µM), for the others: at the top dose activity change, negative = inhibition, hits mostly inhibitors; actives 0.039% (n = 390,000); also: % is scaled to controls: 0 for no effect and ±100 for the full control effect; nearly all actives have a fitted effect of over 75% in size
# Target sequence (P49798 whole entry, looked up): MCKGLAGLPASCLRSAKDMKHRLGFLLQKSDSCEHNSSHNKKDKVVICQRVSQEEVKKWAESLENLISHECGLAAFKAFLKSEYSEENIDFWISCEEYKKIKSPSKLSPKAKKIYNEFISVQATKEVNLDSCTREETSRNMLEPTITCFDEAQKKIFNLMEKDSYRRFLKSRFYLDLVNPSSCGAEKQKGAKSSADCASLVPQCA
#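 MLSMR compounds (23 nl, pin-transferred) preincubated 10 min at room temperature with a 500nM (2x) first reagent, then RGS4 at 900nM (2x) plus Transcreener GDP mix added; fluorescence polarization (620/688 nm) read before and after 90 min at 30 °C.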
# GLP1R cytotox: cytotoxic in the GLP-1 receptor inverse agonist counter-screen; HEK293 cAMP-luciferase reporter cells, luminescence, 24 h; Potency, µM (series often up to 38.3 µM), without a hit: at the top dose activity change, negative = inhibition, most hits filed as inhibitors; actives 0.13% (n = 410,000); AID 624418;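 also: loss of luciferase light is scored as toxicity; % is scaled to controls: 0 for no effect and ±100 for the full control effect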
#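 Luminescence readout: signal drop marks cytotoxicity. Plated cells grew 12 h at 37 °C, 5% CO2, received 23 nL compound for 24 h, then got luciferase reagent, read after 12 min at RT.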
# GLP1R inv ag: inverse agonists of human GLP-1 receptor | actives 1.6% (n = 410,000) | Potency, µM (highest dose often 38.3 µM), inactives show at the highest dose activity change, negative = inhibition, usual class: inhibitors | HEK293 GLP-1R CRE-luciferase, luminescence, 24 h; GLP-1R form is constitutively active; also: % is scaled to controls: 0 for no effect and ±100 for the full control effect; nearly all actives have a fitted effect of over 55% in size
# Target sequence (P43220 whole entry, looked up): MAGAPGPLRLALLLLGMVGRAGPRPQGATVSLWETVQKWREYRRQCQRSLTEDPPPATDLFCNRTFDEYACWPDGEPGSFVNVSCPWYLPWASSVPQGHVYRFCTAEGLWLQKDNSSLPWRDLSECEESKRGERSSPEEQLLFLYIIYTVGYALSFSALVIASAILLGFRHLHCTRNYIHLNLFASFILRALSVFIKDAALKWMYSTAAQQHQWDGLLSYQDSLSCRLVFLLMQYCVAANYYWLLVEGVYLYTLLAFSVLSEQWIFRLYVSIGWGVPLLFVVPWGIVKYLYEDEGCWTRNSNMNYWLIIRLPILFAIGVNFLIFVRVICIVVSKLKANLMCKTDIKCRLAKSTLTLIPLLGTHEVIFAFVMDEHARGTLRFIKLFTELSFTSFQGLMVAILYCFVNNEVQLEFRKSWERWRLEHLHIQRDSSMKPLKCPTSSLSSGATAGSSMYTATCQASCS
#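 HEK293 cells stably co-expressing constitutively active GLP-1R and a cAMP-responsive luciferase reporter were seeded in DMEM with 10% Nu serum, given compounds after 12 h, and incubated 24 h at 37 deg C. Luminescence was then read.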
# KAT2A inh: blocks human GCN5L2 histone acetyltransferase | Q92830 | GCN5L2 HAT assay, ThioGlo1 CoA-SH fluorescence | Potency, µM (highest dose often 58.9 µM), without a hit: top-dose activity change, negative = inhibition, hits mostly inhibitors | actives 0.21% (n = 390,000); also: % is scaled to controls: 0 for no effect and ±100 for the full control effect
#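 Free CoA generated was detected with ThioGlo1 (50uM) fluorescence at Ex340nm/Em540nm, read immediately and after 20 min at room temperature. Enzyme, 20 nM in HEPES pH 7.5 buffer, saw compounds 15 min before adding 75uM H3(1-25) peptide and 70uM acetyl-CoA.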
# GLP-1R agonist: agonists of human GLP-1 receptor. HEK293 GLP-1R CRE-luciferase, luminescence, 4-6 h; cells express a hypersensitive GLP-1R form. Potency, µM (highest dose often 45.6 µM), for inactives: top-dose activation, most hits filed as activators. actives 0.007% (n = 380,000). AID 624172; also: % of control where 0% means no effect
# PTHR1 ag: agonists of human PTHR1 parathyroid hormone receptor. HEK293 GP2 PTHR1 cells, GloSensor cAMP luminescence, 1 h. AID 743266. Q03431. Potency, µM (titrated, usually from 115 µM), inactives show at the highest dose activation, usual class: activators. actives 0.075% (n = 410,000); also: nearly all actives have a fitted effect of over 55% in size
#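 HEK-293-derived GP2 cells expressing PTHR1 and a GloSensor cAMP reporter, 3,000/well, plated overnight, given luciferin plus IBMX (each 0.5 mM as added) for 1 h at 37 °C, then compound for 1 h at 37 °C. Luminescence was read after 15 min at room temperature.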
# * marks the source's active call; other numbers are inactive results; i = inactive; ? = inconclusive; nt = no result given; [ ] = remark or other dose. Calls follow the shape of the dose curve; as a rule, active = well fitted curve in the direction sought with a large enough effect; inconclusive = small, poorly fitted or top-dose-only effect, or another doubt; inactive = no such curve, though single readings can be large; an effect the other way counts as inactive or inconclusive. Potency is read from the fitted curve at half-maximal effect.
SMILES,RGS4 inhibitor,GLP1R cytotox,GLP1R inv ag,KAT2A inh,GLP-1R agonist,PTHR1 ag
Cc1[nH]nc(-c2cccnc2)c1N=NN(C)C,-94%,10µM*,?,nt,-17%,-3%
C[C@@H]1Cc2c(O)c(O)cc(O)c2C(=O)O1,-47%,3%,5%,-12%,-3%,-6%
CC12CN3CC(c4ccccc4)(CN(C1)C3c1ccc(Cl)cc1)C2=O (stereo not given),26%,-2%,-15%,2%,nt,i
Cc1cccc(N2CCN(C(=O)Nc3ccc(F)cc3)CC2C)c1 (stereo not given),-2%,13%,?,-4%,nt,i
CN(Cc1ccc(C(F)(F)F)cc1)C(=O)c1ccc2ccccc2n1,8%,-8%,?,-2%,21%,-6%
COC(=O)c1ccccc1-c1ccc(/C=N/Nc2nc(N3CCCC3)nc(N3CCCC3)n2)o1,-6%,?,10µM*,-26%,8%,-21%
O=C(NCCCN1CCCC1)c1ccc(CSCc2cccc(Cl)c2)o1,12%,-13%,?,-12%,6%,-13%[57.5 µM]
COc1ccc(CNC(=O)c2cc(C3CC3)nc3c2cnn3C(C)C)cc1,-7%,2%,?,-8%,8%,i
CC1CC(C)CN(S(=O)(=O)c2ccc(C(=O)NCc3ccc4c(c3)OCO4)cc2)C1 (stereo not given),4%,22%,10µM*,-9%,5%,i
C/C(Cl)=C\Cn1c(O)c(N=NC(N)=S)c2cc(Br)ccc21,?,-26%,8.9µM*,-6%,22%,-8%
Cc1cc2nc(C3CCN(CC4COc5ccccc5O4)CC3)[nH]c2cc1C (stereo not given),-6%,-23%,10µM*,0%,-5%,i
CCN(CC(=O)NCc1ccc(Cl)cc1)C(=O)COc1ccc(Cl)cc1Br,-35%,-3%,11µM*,-12%,-2%,i
CCOCCCNC(=O)c1cc(=O)[nH]c2ccc(S(=O)(=O)N3CCCC3)cc12,-5%,1%,20%,1%,0%,23%
CCN(CC)CCCNC(=O)c1ccc(S(=O)(=O)Nc2ccc(C)c(C)c2)cc1,-24%,14%,7.9µM*,2%,8%,i
Cc1ccnc(NC(=O)/C=C/c2ccccc2[N+](=O)[O-])c1,nt,nt,nt,0%,nt,nt
Cc1cc(SCC(=O)c2ccc(O)c(O)c2)n2nc(C)c(-c3ccccc3)c2n1,-2%[11.4 µM],?,11µM*,-4%,16%,-46%
C/C(=N\NC(=O)c1ccccc1OCc1ccc(F)cc1)c1ccccn1,16%,?,5µM*,-5%,15%,i
COc1ccc(OC)c(N(CC(=O)Nc2cccnc2)S(=O)(=O)c2ccc(C)cc2)c1,-8%,-44%,-25%,-1%,4%,-7%
CSc1ccc(CCNC(=O)c2ccc(-n3c(C)cc4c3CCC(C)C4)cc2)cc1 (stereo not given),7%,-2%,5%,-13%,nt,2%
Cn1c(-c2ccccc2)cnc1SCC(=O)N1CCCCC1,-35%,-13%,4µM*,-6%,-31%,-2%
Cc1cc(C(N)=O)c2ccccc2n1,10%,-10%,-8%,-3%,-2%,-9%[57.5 µM]
Cn1c(=O)cc(SCC(=O)NCc2ccc(F)cc2)c2ccc(Cl)cc21,5%,-4%,0%,-3%,nt,i
C=C(CCO)C1=CCN(S(=O)(=O)C(C)(C)C)[C@H]1CCO,0%,-9%,9%,nt,-5%,-11%
COC(=O)c1c(C)oc2ccc(N(C(=O)c3ccncc3)S(=O)(=O)c3ccc(OC)cc3)cc12,12%,?,?,0%,nt,-67%
COc1ccccc1C1CC(c2ccccc2)=NN1C(=O)c1ccccc1 (stereo not given),-10%,?,8.9µM*,-28%,-4%,i
SMILES,RGS4 inhibitor,GLP1R cytotox,GLP1R inv ag,KAT2A inh,GLP-1R agonist,PTHR1 ag
CCN(CC)CCn1c(=N)n(CC(O)COc2ccccc2C)c2ccccc21 (stereo not given),15%,?,10µM*,-6%,nt,?
Cc1cccc(C(=O)Oc2ccc(/C=N/NC(=O)c3ccncc3)cc2)c1,-16%,-2%[0.307 µM],2%[0.307 µM],-3%,-20%,-19%
Clc1ccc2c(c1)-c1ccccc1C1=NCCN12,nt,?,4µM*,nt,-11%,i
CC1(C)CC(NS(=O)(=O)c2ccc(F)cc2)CC(C)(C)N1,5%,5%,-9%,0%,1%,-13%
C=CCn1c(Sc2ncc([N+](=O)[O-])s2)n[nH]c1=O,?,8.9µM*,?,?,-8%,-37%
Cc1cc(OC(C)C(=O)N(Cc2ccco2)Cc2ccco2)cc(C)c1Cl (stereo not given),-15%,1%,10µM*,-10%,nt,-24%
O=C1OC(c2ccccc2)=N/C1=C\C=C\c1ccco1,4%,-7%,2%,25µM*,3%,i
CC1CC(C)(C)CC2(C1)NC(=S)N(c1ccccc1)N2 (stereo not given),?,-18%,3.5µM*,-2%[0.501 µM],0%,i
COc1ccc(CNC(=O)C(c2ccc(C)o2)N(Cc2cccs2)C(=O)Cc2cccs2)cc1 (stereo not given),-15%,?,8.9µM*,-8%,-6%,i
CCCC(c1nnnn1Cc1ccc(OC)cc1)N1CCN(c2ccccc2OC)CC1 (stereo not given),-24%,0%,10µM*,-9%,16%,-22%
COCCN(C(=O)Cc1cccs1)C(C(=O)NCc1ccc(OC)cc1)c1ccc(C(C)C)cc1 (stereo not given),10%,-27%,?,-7%,-5%,-10%[57.5 µM]
Cc1cc(/C=C2\SC(=S)N(C)C2=O)c(C)n1-c1ccccc1O,10%,-20%,?,nt,-4%,-32%
c1ccc(COc2cccc(-c3cc4nc(NCCOc5ccccc5)ccn4n3)c2)cc1,nt,6%,10µM*,nt,3%,-14%
CCn1nc(NS(=O)(=O)c2ccc(F)cc2)c2cc3cccc(C)c3nc21,-25%[11.4 µM],-4%,10µM*,-9%,-6%,i
